PubChem BioAssay (NCI)
Compounds without any hit were thinned out: in the full panel of roughly 83,000, 20% have a hit.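 Results are percent growth after 48 hours of single-concentration exposure. 100 means growth as in untreated cells, lower positive values show inhibition; negative values down to -100 show cell death.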 Values without a mark were called inactive. Activity calls are given as the source filed them. Rule for the calls: active = growth percent below 10; inactive = the rest.

Columns and labels:
Assay in all cases: NCI-60 one-dose screen, 48 h (100 = growth as untreated, 0 = no growth, -100 = all killed)
Conditions in all cases: 10 µM unless noted
[1] = system: T-47D breast
[2] = system: BT-549 breast
[3] = system: MDA-MB-435 melanoma
[4] = system: SW-620 colon
[5] = system: MCF7 breast
[6] = system: HCT-116 colon
[7] = system: HCC-2998 colon
[8] = system: KM12 colon

NC1=C(c2nn[nH]n2)C(c2ccccc2Cl)c2ccc3ccccc3c2O1 (stereo not given)
growth [1]: 69.3%
growth [2]: 93.1%
growth [3]: -10.3% (active)
growth [4]: 48.8%
growth [5]: 41.3%
growth [6]: 63.1%
growth [7]: 98.6%
growth [8]: 60.4%

CCN(CC)c1ccc(C2=NN(C(C)=O)C(c3cc(OC)c(OC)c(OC)c3)C2)cc1 (stereo not given)
growth [1]: 47.2%
growth [2]: -36.3% (active)
growth [3]: -53% (active)
growth [4]: 22.3%
growth [5]: 27%
growth [6]: 6.95% (active)
growth [7]: -6.47% (active)
growth [8]: -17% (active)

C=C1C(=O)O[C@H]2[C@H]1CC/C(COC(=O)CCSSCCC(=O)OC/C1=C/CC[C@@]3(C)O[C@H]3[C@H]3OC(=O)C(=C)[C@@H]3CC1)=C\CC[C@@]1(C)O[C@@H]21
growth [1]: -8.54% (active)
growth [2]: -78.5% (active)
growth [3]: 10.8%
growth [4]: -77.7% (active)
growth [5]: -49.4% (active)
growth [6]: -90.2% (active)
growth [7]: 67%
growth [8]: 51.6%

CN1C(=C2C(=O)OC(C)(C)OC2=O)CCC1C(=O)NCc1ccc(Cl)cc1Cl (stereo not given)
growth [1]: 97.4%
growth [2]: 107%
growth [3]: 109%
growth [4]: 104%
growth [5]: 98.3%
growth [6]: 88.3%
growth [7]: 96.5%
growth [8]: 98.5%

O=C(Nc1ccc(F)cc1F)c1cc(F)ccc1O
growth [1]: 6.93% (active)
growth [2]: 8.69% (active)
growth [3]: 14.6%
growth [4]: 20.8%
growth [5]: 4.23% (active)
growth [6]: 12.8%
growth [7]: 27.9%
growth [8]: 8.7% (active)

O=c1c2cc(F)ccc2sc2c(NCCCNCCO)nc3ccccc3c12
growth [1]: 22.9%
growth [2]: 66.2%
growth [3]: -82.5% (active)
growth [4]: -78.3% (active)
growth [5]: -51.2% (active)
growth [6]: -94.1% (active)
growth [7]: -90.8% (active)
growth [8]: -77% (active)

O=c1[nH]c2c(ccc3cnccc32)c2c1CCC2
growth [1]: -7.41% (active)
growth [2]: -51.7% (active)
growth [3]: -60.1% (active)
growth [4]: -11.9% (active)
growth [5]: -4.54% (active)
growth [6]: 4.41% (active)
growth [7]: -51.8% (active)
growth [8]: -17.9% (active)

NCCNc1nc2ccccc2c2c(=O)c3cc(F)ccc3sc12
growth [1]: 88.7%
growth [2]: 92.5%
growth [3]: 58.6%
growth [4]: -29.1% (active)
growth [5]: 52.6%
growth [6]: 22%
growth [7]: 4.32% (active)
growth [8]: 34.5%

CCC12CCC[N+]3([O-])CCC4(C(=Nc5ccccc54)C(O)(C(=O)OC)C1)C23 (stereo not given)
growth [1]: 94.8%
growth [2]: 102%
growth [3]: 112%
growth [4]: 95.4%
growth [5]: 116%
growth [6]: 94.5%
growth [7]: 97.8%
growth [8]: 99.6%

CC1=C([Se]CC(OC(=O)[C@@H](CSSC(C)(C)C)NC(=O)OC(C)(C)C)C(=O)NC(C)(C)C)C(=O)c2ccccc2C1=O (stereo not given in full)
growth [1]: -50.3% (active)
growth [2]: -97.8% (active)
growth [3]: -91.2% (active)
growth [4]: -83.3% (active)
growth [5]: -25.9% (active)
growth [6]: -73.8% (active)
growth [7]: -93.5% (active)
growth [8]: -97.7% (active)

Cc1ccc(C(=O)NN2C(=O)CSC2c2ccc(Cl)cc2)cn1 (stereo not given)
growth [1]: 84%
growth [2]: 192%
growth [3]: 91.1%
growth [4]: 97%
growth [5]: 105%
growth [6]: 96%
growth [7]: 96.5%
growth [8]: 97.9%

COc1ccc(C(=S)N2CCN(c3cccc(C)c3)CC2)cc1OC
growth [1]: 76%
growth [2]: 59.1%
growth [3]: 2.58% (active)
growth [4]: 36.5%
growth [5]: 43.4%
growth [6]: 37%
growth [7]: 62.5%
growth [8]: 43.2%

COc1cc(/C=C/C(=O)/C=C/c2cc(OC)c3c(c2OC)OCO3)c(OC)c2c1OCO2
growth [1]: 31%
growth [2]: 31.4%
growth [3]: 11.5%
growth [4]: 17.8%
growth [5]: 19.1%
growth [6]: 2.58% (active)
growth [7]: 107%
growth [8]: 37%

COc1ccc(C2=Nn3c(nnc3-c3cc(Cl)cc(Cl)c3Cl)SC2)cc1
growth [1]: 68.6%
growth [2]: -31.2% (active)
growth [3]: -46.7% (active)
growth [4]: 20.2%
growth [5]: 7.11% (active)
growth [6]: -27% (active)
growth [7]: -57.9% (active)
growth [8]: 6.48% (active)

COc1ccc(-c2[nH]ncc2-c2cc3c(c(OC)c2)OCC(=O)N3)cc1
growth [1]: 27.2%
growth [2]: 38.4%
growth [3]: -56.6% (active)
growth [4]: 12.6%
growth [5]: 15.6%
growth [6]: 13%
growth [7]: 35.2%
growth [8]: 23.1%
